{"source": "PubChem BioAssay (EPA / NIEHS)", "note": "The source made the active and inactive calls. Rule for the calls: active = hit-call score of the fitted dose curve at least 0.9, where 1 is the maximum; inactive = score below 0.9."}
{"read-out": "Interleukin 6 (IL6), IL6 (gene 3569)", "assay": "LTEA_HepaRG_IL6: Life Technologies and Expression Analysis (LTEA) Assay for Interleukin 6 (IL6) using HepaRG (AID 2283509)", "settings": "mRNA level, 48 h; actives raise or lower the signal", "how_it_was_run": "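HepaRG, ~100,000 cells/well, 48 h pre-culture; serum-free induction medium; cmpd 8-pt half-log from 100 uM, 0.5% DMSO, duplicate, 48 h. Lysis in RLT, TaqMan qRT-PCR; gain or loss vs DMSO.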"}
{"smiles": "Nc1cc2c3c(c1)C(c1ccccc1)=N[C@@H](NC(=O)c1cccnc1)C(=O)N3CC2", "outcome": "inactive"}
{"smiles": "c1nc[nH]n1", "outcome": "inactive"}
{"smiles": "CCC(C)(C)c1ccc(O)cc1", "outcome": "inactive"}
{"smiles": "CCOP(=S)(OCC)SCSCC", "outcome": "inactive"}
{"smiles": "CCNc1nc(Cl)nc(NC(C)(C)C)n1", "outcome": "inactive"}
{"smiles": "CCOC(=O)c1ccccc1C(=O)OCC", "outcome": "inactive"}
{"smiles": "CCOP(=S)(Oc1ccc([N+](=O)[O-])cc1)c1ccccc1", "note": "(centres undefined)", "outcome": "inactive"}
{"smiles": "Nc1ccc(Cl)cc1", "outcome": "inactive"}
{"smiles": "Cc1ccc(N)cc1N", "outcome": "inactive"}
{"smiles": "CCOc1ccc(C(C)(C)COCc2cccc(Oc3ccccc3)c2)cc1", "outcome": "inactive"}
{"smiles": "ClC1=C(Cl)C2(Cl)C3C(Cl)C(Cl)CC3C1(Cl)C2(Cl)Cl", "note": "(centres undefined)", "outcome": "inactive"}
{"smiles": "CCCCN(CCCC)N=O", "outcome": "inactive"}
{"smiles": "c1ccc(OP(Oc2ccccc2)Oc2ccccc2)cc1", "outcome": "inactive"}
{"smiles": "CCC1(c2ccccc2)C(=O)N=C(O)NC1=O", "note": "(centres undefined)", "outcome": "inactive"}
{"smiles": "Cc1cccc(N)c1", "outcome": "inactive"}
{"smiles": "CC(C)(C)OOC(C)(C)C", "outcome": "inactive"}
{"smiles": "CCCCCCCc1ccc(O)cc1", "outcome": "inactive"}
{"smiles": "ClC(Cl)c1ccccc1", "outcome": "inactive"}
{"smiles": "CCCCN(CCCC)SN(C)C(=O)Oc1cccc2c1OC(C)(C)C2", "outcome": "inactive"}
{"smiles": "c1cc2c3c(cccc3c1)CC2", "outcome": "inactive"}
{"smiles": "CN(C)C(=O)Cl", "outcome": "inactive"}
{"read-out": "Interleukin 6 Receptor (IL6R), IL6R (gene 3570)", "assay": "LTEA_HepaRG_IL6R: Life Technologies and Expression Analysis (LTEA) Assay for Interleukin 6 Receptor (IL6R) using HepaRG (AID 2283510)", "settings": "mRNA level, 48 h; actives raise or lower the signal", "how_it_was_run": "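Readout is IL6R transcript level by TaqMan qRT-PCR, normalized to three housekeeping genes and fitted bidirectionally against 0.5% DMSO controls. Human HepaRG cells received chemicals for 48 h in serum-free induction medium, highest concentration 100 uM.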"}
{"smiles": "Nc1cc2c3c(c1)C(c1ccccc1)=N[C@@H](NC(=O)c1cccnc1)C(=O)N3CC2", "outcome": "inactive"}
{"smiles": "c1nc[nH]n1", "outcome": "inactive"}
{"smiles": "CCC(C)(C)c1ccc(O)cc1", "outcome": "inactive"}
{"smiles": "CCOP(=S)(OCC)SCSCC", "outcome": "inactive"}
{"smiles": "CCNc1nc(Cl)nc(NC(C)(C)C)n1", "outcome": "inactive"}
{"smiles": "CCOC(=O)c1ccccc1C(=O)OCC", "outcome": "inactive"}
{"smiles": "CCOP(=S)(Oc1ccc([N+](=O)[O-])cc1)c1ccccc1", "note": "(centres undefined)", "outcome": "inactive"}
{"smiles": "Nc1ccc(Cl)cc1", "outcome": "inactive"}
{"smiles": "Cc1ccc(N)cc1N", "outcome": "inactive"}
{"smiles": "CCOc1ccc(C(C)(C)COCc2cccc(Oc3ccccc3)c2)cc1", "outcome": "inactive"}
{"smiles": "ClC1=C(Cl)C2(Cl)C3C(Cl)C(Cl)CC3C1(Cl)C2(Cl)Cl", "note": "(centres undefined)", "outcome": "inactive"}
{"smiles": "CCCCN(CCCC)N=O", "outcome": "inactive"}
{"smiles": "c1ccc(OP(Oc2ccccc2)Oc2ccccc2)cc1", "outcome": "inactive"}
{"smiles": "CCC1(c2ccccc2)C(=O)N=C(O)NC1=O", "note": "(centres undefined)", "outcome": "inactive"}
{"smiles": "Cc1cccc(N)c1", "outcome": "inactive"}
{"smiles": "CC(C)(C)OOC(C)(C)C", "outcome": "inactive"}
{"smiles": "CCCCCCCc1ccc(O)cc1", "outcome": "inactive"}
{"smiles": "ClC(Cl)c1ccccc1", "outcome": "inactive"}
{"smiles": "CCCCN(CCCC)SN(C)C(=O)Oc1cccc2c1OC(C)(C)C2", "outcome": "inactive"}
{"smiles": "c1cc2c3c(cccc3c1)CC2", "outcome": "inactive"}
{"smiles": "CN(C)C(=O)Cl", "outcome": "inactive"}
{"read-out": "Potassium channel subfamily K member 1 (KCNK1), KCNK1 (gene 3775)", "assay": "LTEA_HepaRG_KCNK1: Life Technologies and Expression Analysis (LTEA) Assay for Potassium channel subfamily K member 1 (KCNK1) using HepaRG (AID 2283511)", "settings": "mRNA level, 48 h; actives raise or lower the signal", "how_it_was_run": "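Gain or loss of KCNK1 mRNA is the read-out, quantified by qRT-PCR against three housekeeping genes after 48 h chemical treatment of human HepaRG liver cells. Concentrations ran from 100 uM downward in half-log steps, vehicle 0.5% DMSO.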"}
{"smiles": "Nc1cc2c3c(c1)C(c1ccccc1)=N[C@@H](NC(=O)c1cccnc1)C(=O)N3CC2", "outcome": "inactive"}
{"smiles": "c1nc[nH]n1", "AC50": "0.116 µM (active)"}
{"smiles": "CCC(C)(C)c1ccc(O)cc1", "outcome": "inactive"}
{"smiles": "CCOP(=S)(OCC)SCSCC", "outcome": "inactive"}
{"smiles": "CCNc1nc(Cl)nc(NC(C)(C)C)n1", "outcome": "inactive"}
{"smiles": "CCOC(=O)c1ccccc1C(=O)OCC", "outcome": "inactive"}
{"smiles": "CCOP(=S)(Oc1ccc([N+](=O)[O-])cc1)c1ccccc1", "note": "(centres undefined)", "outcome": "inactive"}
{"smiles": "Nc1ccc(Cl)cc1", "outcome": "inactive"}
{"smiles": "Cc1ccc(N)cc1N", "outcome": "inactive"}
{"smiles": "CCOc1ccc(C(C)(C)COCc2cccc(Oc3ccccc3)c2)cc1", "outcome": "inactive"}
{"smiles": "ClC1=C(Cl)C2(Cl)C3C(Cl)C(Cl)CC3C1(Cl)C2(Cl)Cl", "note": "(centres undefined)", "outcome": "inactive"}
{"smiles": "CCCCN(CCCC)N=O", "outcome": "inactive"}
{"smiles": "c1ccc(OP(Oc2ccccc2)Oc2ccccc2)cc1", "outcome": "inactive"}
{"smiles": "CCC1(c2ccccc2)C(=O)N=C(O)NC1=O", "note": "(centres undefined)", "outcome": "inactive"}
{"smiles": "Cc1cccc(N)c1", "outcome": "inactive"}
{"smiles": "CC(C)(C)OOC(C)(C)C", "outcome": "inactive"}
{"smiles": "CCCCCCCc1ccc(O)cc1", "outcome": "inactive"}
{"smiles": "ClC(Cl)c1ccccc1", "outcome": "inactive"}
{"smiles": "CCCCN(CCCC)SN(C)C(=O)Oc1cccc2c1OC(C)(C)C2", "outcome": "inactive"}
{"smiles": "c1cc2c3c(cccc3c1)CC2", "outcome": "inactive"}
{"smiles": "CN(C)C(=O)Cl", "outcome": "inactive"}
{"read-out": "Keratin 19 (KRT19), KRT19 (gene 3880)", "assay": "LTEA_HepaRG_KRT19: Life Technologies and Expression Analysis (LTEA) Assay for Keratin 19 (KRT19) using HepaRG (AID 2283512)", "settings": "mRNA level, 48 h; actives raise or lower the signal", "how_it_was_run": "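KRT19 transcript measured by TaqMan qRT-PCR, referenced to three housekeeping genes, after HepaRG cells received test chemicals for 48 h. Eight half-log concentrations, top 100 uM, 0.5% DMSO vehicle; increases and decreases both fitted.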"}
{"smiles": "Nc1cc2c3c(c1)C(c1ccccc1)=N[C@@H](NC(=O)c1cccnc1)C(=O)N3CC2", "outcome": "inactive"}
{"smiles": "c1nc[nH]n1", "outcome": "inactive"}
{"smiles": "CCC(C)(C)c1ccc(O)cc1", "outcome": "inactive"}
{"smiles": "CCOP(=S)(OCC)SCSCC", "outcome": "inactive"}
{"smiles": "CCNc1nc(Cl)nc(NC(C)(C)C)n1", "AC50": "10.7 µM (active)"}
{"smiles": "CCOC(=O)c1ccccc1C(=O)OCC", "outcome": "inactive"}
{"smiles": "CCOP(=S)(Oc1ccc([N+](=O)[O-])cc1)c1ccccc1", "note": "(centres undefined)", "AC50": "15.9 µM (active)"}
{"smiles": "Nc1ccc(Cl)cc1", "outcome": "inactive"}
{"smiles": "Cc1ccc(N)cc1N", "outcome": "inactive"}
{"smiles": "CCOc1ccc(C(C)(C)COCc2cccc(Oc3ccccc3)c2)cc1", "outcome": "inactive"}
{"smiles": "ClC1=C(Cl)C2(Cl)C3C(Cl)C(Cl)CC3C1(Cl)C2(Cl)Cl", "note": "(centres undefined)", "outcome": "inactive"}
{"smiles": "CCCCN(CCCC)N=O", "outcome": "inactive"}
{"smiles": "c1ccc(OP(Oc2ccccc2)Oc2ccccc2)cc1", "outcome": "inactive"}
{"smiles": "CCC1(c2ccccc2)C(=O)N=C(O)NC1=O", "note": "(centres undefined)", "outcome": "inactive"}
{"smiles": "Cc1cccc(N)c1", "outcome": "inactive"}
{"smiles": "CC(C)(C)OOC(C)(C)C", "outcome": "inactive"}
{"smiles": "CCCCCCCc1ccc(O)cc1", "outcome": "inactive"}
{"smiles": "ClC(Cl)c1ccccc1", "outcome": "inactive"}
{"smiles": "CCCCN(CCCC)SN(C)C(=O)Oc1cccc2c1OC(C)(C)C2", "outcome": "inactive"}
{"smiles": "c1cc2c3c(cccc3c1)CC2", "outcome": "inactive"}
{"smiles": "CN(C)C(=O)Cl", "outcome": "inactive"}
